Source: PubChem BioAssay AID624351 (Southern Research Specialized Biocontainment Screening …, 2012)
Among all 2,400 compounds or so, about 1,400 (58%) were called active.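 How the source made its calls: active means inhibition of 30% or more at any tested dose; inconclusive means primary hits over the limit that were never retested; inactive means the rest.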 The set was probably picked from earlier hits. The list shows a part of the results.

experiment: coupled detection enzyme interference, dose response, artefact control for MgcRacGAP inhibitor project, biochemical, coupled enzyme counter-screen (AID 624351); conditions: ADP Hunter coupled enzyme counter-screen, fluorescence, no MgcRacGAP; series mostly up to 80 µM; inhibition: at the top concentration;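 further: signal is the ADP detection kit reading of free GDP without any GAP enzyme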;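 on inhibition: 0% = median positive control wells and 100% = median negative control wells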

| SMILES | inhibition | IC50 |
| --- | --- | --- |
| CC(=O)Nc1ccc(N=Nc2ccc(O)cc2)cc1 |  | 24.5 µM (active) |
| CCS(=O)(=O)c1nn2c(N)c(/C=C3/C=CC(=O)C(OC)=C3)c(=O)nc2s1 |  | 39.6 µM (active) |
| O=C(O)CCCn1c(=S)[nH]c2c(sc3ccc([N+](=O)[O-])cc32)c1=O |  | 30.5 µM (active) |
| Cc1ccc(C(C2=C(O)CC(C)(C)CC2=O)C2C(=O)CC(C)(C)CC2=O)o1 (stereo not given) | -3.3% (inactive) |  |
| C[n+]1c(-c2ccccc2)cc2c(=Cc3ccc([N+](=O)[O-])cc3)c3ccccc3n21 | 5.28% (inactive) |  |
| O=C1C(=Cc2cccc(O)c2O)SC(=S)N1CCCN1CCOCC1 | 25.8% (inactive) |  |
| COc1ccc(-n2sc3ccccc3c2=O)cc1 | 10.5% (inactive) |  |
| Cc1ccc(OC(=S)Nc2ccc(O)cc2)cc1 |  | 34.5 µM (active) |
| CC1=NN(c2ccccc2)C(=O)/C1=C/C=C/C=C/N(C)C |  | 68.9 µM (active) |
| COc1cccc(CN2CCC(C(=O)N3CCC(C)CC3)CC2)c1 | 16.9% (inactive) |  |
| O=C(Nc1cc(Br)c(O)c(Br)c1)c1cccc(NC(=O)c2ccco2)c1 |  | 81.3 µM (active) |
| COc1cc(/C=C(\C#N)c2nc3ccccc3[nH]2)ccc1O |  | 14.8 µM (active) |
| Cc1cc(/C=C2\SC(=S)NC2=O)cc(C)c1O |  | 29.1 µM (active) |
| CN(C)CCC(=O)N1C/C(=C/c2ccccc2)C(=O)/C(=C\c2ccccc2)C1 | 5.48% (inactive) |  |
| C=CCc1cc(Cl)ccc1OCCN(C)C | 18.7% (inactive) |  |
| COc1cc(/C=N/NC(=O)C(C)Nc2n[nH]c(=O)[nH]c2=O)ccc1O (stereo not given) |  | 69.5 µM (active) |
| Cc1cc(C)nc(SCC(=O)c2ccc(O)c(O)c2)n1 |  | 38 µM (active) |
| Nc1cc(C(F)(F)F)ccc1N1CCOCC1 |  | 30.2 µM (active) |
| Cn1c(N/N=C/c2c[nH]c3ccccc23)nc2ccccc21 |  | 40.6 µM (active) |
| COc1ccc(CN2CCN(C(C)C(=O)N(C)Cc3cccc(F)c3)CC2)cc1OC (stereo not given) | 22.3% (inactive) |  |
| COc1cc(/C=C/C(=O)OCC(=O)NC(=O)NC(C)(C)C)ccc1O |  | 62.6 µM (active) |
| CCN(CC)c1ccc(NC(=O)C2=CC=CN3CCS(=O)(=O)N=C23)cc1 |  | 74.2 µM (active) |
| COc1cccc2c1C(=O)c1c(O)c3c(c(O)c1C2=O)C[C@@](O)(C(=O)CO)C[C@@H]3OC1CC(N)C(O)C(C)O1 (stereo not given in full) | 10.3% (inactive) |  |
| Cc1cc(-c2ccccc2)nc(N/N=C/c2ccc(N(C)C)cc2)n1 |  | 80 µM (active) |
| COc1ccc(O)c(C(c2c(C)[nH][nH]c2=O)c2c(C)[nH][nH]c2=O)c1 | -23.8% (inactive) |  |

| SMILES | inhibition | IC50 |
| --- | --- | --- |
| COCCCNC1=C(C#N)C(=O)NC(c2cccs2)S1 (stereo not given) | 0.96% (inactive) |  |
| Cc1ccc2c(c1)cc(C(=O)NCc1ccccc1)n2C | 1.98% (inactive) |  |
| COc1cc(/C=C/C(=O)OCC(=O)N2CC3(C)CC2CC(C)(C)C3)ccc1O (stereo not given) |  | 44.7 µM (active) |
| C=CCSC1=NC(=O)/C(=C/c2cccs2)S1 | 6.43% (inactive) |  |
| CCOc1cc(/C=C2\SC(=O)N=C2N)ccc1O |  | 14.3 µM (active) |
| C(=N\N1CCOCC1)/c1nc(-c2ccccc2)n2ccccc12 |  | 25.7 µM (active) |
| COc1cc(CCNC2=CC(=O)c3ncccc3C2=O)ccc1O |  | 70.9 µM (active) |
| COc1cc(/C=N/NC(=O)c2nonc2C)ccc1O |  | 25.6 µM (active) |
| COc1cc(CN2CCC(C(=O)N3CCN(c4ccccc4F)CC3)CC2)ccc1O | 20.6% (inactive) |  |
| COc1cc(/C=C2\SC(=S)N(Nc3ccccc3)C2=O)ccc1O |  | 75.4 µM (active) |
| Cc1ccc(C)c(OCCCCN2CCCCC2)c1 | 3.5% (inactive) |  |
| CC(C)c1ccc(/C=N/N2CCCCC2)cc1 | 15.9% (inactive) |  |
| OCCNCCSc1nc(C2CCCCC2)n(-c2ccccc2Cl)n1 | 13.2% (inactive) |  |
| Cc1cs/c(=N\N=C\c2ccc(O)cc2)n1Cc1ccco1 |  | 25.9 µM (active) |
| N#CCCN1CCN(CCC#N)c2ccccc21 |  | 20 µM (active) |
| O=C(NN=Cc1ccc(O)cc1)c1ccccc1NS(=O)(=O)c1cccs1 |  | 75.6 µM (active) |
| CN(c1ccccc1)c1ccc(/C=N/N2CCOCC2)cc1 |  | 36.8 µM (active) |
| CCc1nnc(N/N=C/c2c(C)[nH]c3ccccc23)n1N |  | 45.9 µM (active) |
| COc1cc(/C=N/N(C)c2ccccc2)cc(Cl)c1O |  | 37.7 µM (active) |
| Cc1nc2ccc(-c3nc4ccc(N)cc4[nH]3)cc2[nH]1 |  | 58.5 µM (active) |
| OCCN1CCN(Cc2ccc3ccccc3c2)CC1 | 17.6% (inactive) |  |
| Cc1ccc(S(=O)(=O)Nc2ccc(N(C)C)cc2)cc1 |  | 31.3 µM (active) |
| Cc1ccc(C)c(OCC(O)CN2CCC(C)CC2)c1C (stereo not given) | 12.6% (inactive) |  |
| O=C1/C(=C\c2ccc([N+](=O)[O-])cc2)CS(=O)(=O)C/C1=C/c1ccc([N+](=O)[O-])cc1 | 6.84% (inactive) |  |
| CC(=O)NN1C(=O)/C(=C/c2ccc(Br)o2)SC1=S | -2.96% (inactive) |  |

| SMILES | inhibition | IC50 |
| --- | --- | --- |
| CC1=NN(c2ccc(C(=O)O)cc2)C(=O)/C1=C\c1ccc(OC(=O)c2cccs2)cc1 | 1.5% (inactive) |  |
| COc1cc(OC)c(C2Nc3cccc4cccc(c34)N2)c(OC)c1 | -13.7% [at 5 µM] (inactive) |  |
| CN=c1scc(-c2ccco2)n1/N=C/c1ccc(O)c(O)c1 |  | 43.9 µM (active) |
| COc1cc(/C=N/NS(=O)(=O)c2ccc(C)c([N+](=O)[O-])c2)ccc1O |  | 37.1 µM (active) |
| CCN(CC)c1ccc(/C=N/NC(=O)OC)c(O)c1 |  | 62.6 µM (active) |
| COc1ccc(/C=N/Nc2cc(C)nc3c(C)cccc23)cc1 | 9.08% (inactive) |  |
| O=S(=O)(/N=S1\CC=CCN1S(=O)(=O)c1ccccc1)c1ccccc1 (stereo not given) | 3.75% (inactive) |  |
| COc1cc2c(cc1OC)C1(CCCC1)C(N)=C2C#N |  | 57.3 µM (active) |
| CN=c1scc(C)n1/N=C/c1ccc(O)cc1 |  | 19.3 µM (active) |
| COc1ccc(C(C#N)=C2C=CC(=NO)C=C2)cc1 |  | 57.4 µM (active) |
| CC1CCC/C(=C\Nc2ccc(O)cc2)C1=O (stereo not given) |  | 31.8 µM (active) |
| O=C(O)c1cccc(N2C(=O)/C(=C/c3ccc(SCc4ccc(Cl)cc4)o3)SC2=S)c1 | 1.08% (inactive) |  |
| Nc1ccc(Cn2ccc3c4c(N)nc(N)nc4ccc32)cc1 | 3.98% (inactive) |  |
| COc1ccc(NC(=O)C(C)N2CCN(C)CC2)cc1 (stereo not given) | 25% (inactive) |  |
| CCOc1cc(/C=N/Nc2ncc(C)c(=O)[nH]2)ccc1O |  | 38.9 µM (active) |
| CCN(CC)c1ccc(/C=N/N2CCOCC2)cc1 |  | 40.3 µM (active) |
| Cc1cc(N)c2cc(NC(=O)/C=C/c3ccccc3Cl)ccc2n1 | 16.5% (inactive) |  |
| Cc1c(O)ccc2c3c(c(=O)oc12)CCCC3 |  | 23.7 µM (active) |
| Oc1ccc(NC(=S)Nc2ccccc2)cc1 |  | 55.5 µM (active) |
| Fc1ccc(CNc2ccc(N3CCN(Cc4ccccc4)CC3)cc2)cc1 |  | 12.3 µM (active) |
| CCN(Cc1ccncc1)Cc1ccc(OC)c(OC)c1 | 3.65% (inactive) |  |
| Cc1ncc(CO)c(/C=N/Nc2ccc(C(F)(F)F)cn2)c1O | -1.58% (inactive) |  |
| Cc1cccn2c(CNC3CCCc4ccccc43)c(C(=O)N3CCCCC3)nc12 (stereo not given) | -1.5% (inactive) |  |
| CCCC(=O)NC(=S)Nc1cccc2c(O)cccc12 |  | 46.4 µM (active) |
| O=C(C1CCCN(Cc2cccnc2)C1)N1CCCCC1 (stereo not given) | 25.6% (inactive) |  |

| SMILES | inhibition | IC50 |
| --- | --- | --- |
| O=C(COc1ccccc1)NCC(=O)N/N=C/c1ccc(O)cc1O |  | 66.1 µM (active) |
| COc1cc(/C=N/NC(=O)CN(Cc2ccco2)S(=O)(=O)c2ccccc2)ccc1O |  | 49.9 µM (active) |
| COc1cc(/C=N/NC(=O)c2ccccc2)ccc1O |  | 29.6 µM (active) |
| O=C(NC(NC(=S)Nc1ccc(Cl)c(Cl)c1)C(Cl)(Cl)Cl)c1ccco1 (stereo not given) | 3.1% (inactive) |  |
| Cc1c(Cl)sn(-c2ccc(Cl)cc2)c1=O | 9.28% (inactive) |  |
| CCCc1c(C)[nH]c2ccc(C(=O)O)cc2c1=S | 4.17% (inactive) |  |
| Nc1ccc(N2CCN(c3ccccc3)CC2)c(F)c1 |  | 37.9 µM (active) |
| Cc1cccc(C=Nc2ccc3c4c(cccc24)CC3)c1O |  | 32.6 µM (active) |
| CCn1c2ccccc2c2cc(CNCc3ccc(OC)cc3OC)ccc21 | 7.53% (inactive) |  |
| Cc1cc(C)c2c(c1)NC(C(=O)O)C1CC=CC21 (stereo not given) | -0.18% (inactive) |  |
| c1cc2c(cc1NC1CCCCCC1)OCO2 |  | 45.1 µM (active) |
| Cc1ccc(S(=O)(=O)N2CCCCC2)cc1NC(=O)CNCc1ccco1 | 18.3% (inactive) |  |
| C/C(=N\NC(=O)CSc1nc2ccccc2o1)c1ccc(O)cc1 |  | 68.9 µM (active) |
| COc1cc(CN2CCC(C(=O)NC3CCCC3)CC2)ccc1O | 15.2% (inactive) |  |
| CCc1nnc(N/N=C/c2cc(Br)c(O)cc2O)n1N |  | 72.7 µM (active) |
| CC(=O)N1CCN(CC(O)COc2ccc(Br)cc2)CC1 (stereo not given) | 15.8% (inactive) |  |
| C=C1c2c(Cl)ccc(O)c2C(O)=C2C(=O)[C@]3(O)C(O)=C(C(N)=O)C(=O)[C@@H](N(C)C)[C@@H]3[C@@H](O)C12 (stereo not given in full) | -12.8% (inactive) |  |
| COC(=O)c1[nH]c2ccccc2c1NC(=O)Oc1ccccc1 |  | 15.6 µM (active) |
| COc1ccc(-c2cn[nH]c2-c2ccc(O)cc2O)cc1OC |  | 57.6 µM (active) |
| O=C(/C=C/Nc1ccc(Nc2ccccc2)cc1)c1cccs1 | 23.6% (inactive) |  |
| Nc1ccc2nc(-c3ccccc3)[nH]c2c1 |  | 31.9 µM (active) |
| Oc1ccc(C2=Nn3c(nnc3-c3ccco3)SC2)cc1O |  | 14.2 µM (active) |
| Oc1ccc(Br)cc1C=Nc1ccc2[nH]ncc2c1 |  | 48.2 µM (active) |
| O=C(O)c1ccc(COc2ccccc2C=C2C(=O)c3ccccc3C2=O)cc1 | -2.14% (inactive) |  |
| O=C(N/N=C/c1ccc(O)cc1)c1cccc(C(F)(F)F)c1 |  | 69.2 µM (active) |
